According to the antibiotic and cytotoxicity screens of Wong et al. (2023):
Out of some 39,000 compounds screened, about 3,300 (8.5%) were called active. For the sample, actives were picked, then their nearest neighbours and some compounds at random.

test system: HepG2; test: cytotoxicity call (relative viability < 0.9); conditions: 10 µM

| SMILES | cytotoxicity call |
| --- | --- |
| COc1ccc(NC(=O)Nc2ccc3c(c2)C(=O)N([C@H](C)CO)C[C@H](C)[C@H](CN(C)CC2CCCCC2)OCCCC[C@@H](C)O3)cc1 | inactive |
| COc1ccc(S(=O)(=O)N2C[C@H](O)COC[C@@H]3O[C@H](CC(=O)NCc4ccc(Cl)c(Cl)c4)CC[C@H]32)cc1 | inactive |
| Cn1c(=O)c2[nH]cnc2n(C)c1=O.NCCN | inactive |
| C[C@H](CO)N1C[C@H](C)[C@H](CN(C)S(=O)(=O)c2ccc(F)cc2)Oc2ccc(NC(=O)Nc3ccc(C(F)(F)F)cc3)cc2C1=O | inactive |
| C[C@@H]1CN([C@@H](C)CO)C(=O)c2cc(NS(=O)(=O)c3ccccc3)ccc2O[C@@H](C)CCCCO[C@@H]1CN(C)C(=O)Nc1ccc2c(c1)OCO2 | inactive |
| CCC(=O)OCC(=O)C1(OC(=O)CC)C(C)CC2C3CCC4=CC(=O)C=CC4(C)C3(Cl)C(O)CC21C (stereo not given) | inactive |
| CC(=O)NCCCC[C@@H]1NC(=O)[C@@H]2C[C@H](C(=O)NCCCCCCNC(=O)CS)[C@H](c3ccc(O)cc3)N2C1=O | inactive |
| C[C@@H]1CN([C@@H](C)CO)C(=O)Cc2cc(NC(=O)Cn3cnnn3)ccc2O[C@H]1CN(C)C(=O)NC1CCCCC1 | inactive |
| COCCOC(=O)N1C(=O)[C@@]2(c3cc(C#CCNC(N)=O)ccc31)[C@H](c1ccc(O)cc1)N1[C@H](c3ccccc3)[C@H](c3ccccc3)OC(=O)[C@H]1[C@@H]2C(=O)N1CCc2cc(OC)c(OC)cc2C1 | inactive |
| C[C@H](CO)N1C[C@H](C)[C@@H](CN(C)Cc2ccc(C(=O)Nc3ccccc3N)cc2)Oc2ccc(NS(=O)(=O)c3ccc(Cl)cc3)cc2C1=O | inactive |
| COc1cccc2c1C(=O)c1c(O)c3c(c(O)c1C2=O)CC(O)(C(=O)CO)CC3OC1CC(N)C(O)C(C)O1 (stereo not given) [listing 2 of 2 here] | active |
| CC[C@@H](C)n1ncn(-c2ccc(N3CCN(c4ccc(OC[C@H]5CO[C@](Cn6cncn6)(c6ccc(Cl)cc6Cl)O5)cc4)CC3)cc2)c1=O | active |
| C=CCOC(=O)[C@@H]1[C@H]2C(=O)O[C@H](c3ccccc3)[C@H](c3ccccc3)N2[C@H](c2ccc(OCCOC(=O)[C@@H]3C[C@@H]4C(=O)NCC(=O)N4[C@@H]3c3cccc(OCCO)c3)cc2)[C@@]12C(=O)Nc1ccccc12 | inactive |
| C[C@@H]1CN([C@@H](C)CO)C(=O)c2cc(NC(=O)Nc3ccc(F)cc3)ccc2O[C@H]1CN(C)Cc1ccc(Oc2ccccc2)cc1 | inactive |
| C[C@@H]1CCCCO[C@@H](CN(C)C(=O)Nc2ccc3c(c2)OCO3)[C@@H](C)CN([C@@H](C)CO)C(=O)c2cc(NC(=O)Nc3ccc(C(F)(F)F)cc3)ccc2O1 | inactive |
| C[C@H]1CN([C@@H](C)CO)C(=O)Cc2cc(NC(=O)Cc3ccccc3)ccc2O[C@@H]1CN(C)S(C)(=O)=O | inactive |
| C[C@H](CO)N1C[C@H](C)[C@@H](CN(C)S(=O)(=O)c2cccs2)Oc2ccc(NS(C)(=O)=O)cc2CC1=O | inactive |
| COc1cccc2c1C(=O)c1c(O)c3c(c(O)c1C2=O)CC(O)(C(=O)CO)CC3OC1CC(N)C(O)C(C)O1 (stereo not given) [listing 1 of 2 here] | active |
| CN1CCN(C(=O)CC#N)CC1 | inactive |
| C[C@@H]1CN([C@H](C)CO)C(=O)Cc2cc(NC(=O)Nc3ccc(C(F)(F)F)cc3)ccc2O[C@H]1CN(C)S(C)(=O)=O | inactive |
| C[C@@H]1CN([C@@H](C)CO)C(=O)c2cc(NC(=O)CCC(F)(F)F)ccc2O[C@@H](C)CCCCO[C@H]1CN(C)Cc1ccc2c(c1)OCO2 | inactive |
| C[C@@H]1CN([C@@H](C)CO)C(=O)c2cc(NC(=O)CCCN(C)C)ccc2O[C@@H]1CN(C)S(=O)(=O)c1ccc(F)cc1 | inactive |

| SMILES | cytotoxicity call |
| --- | --- |
| O=C(C[C@@H]1C[C@H]2c3cc(NS(=O)(=O)c4ccc(F)cc4)ccc3O[C@H]2[C@@H](CO)O1)NCc1cccc(F)c1 | inactive |
| C[C@H](CO)N1C[C@H](C)[C@@H](CN(C)S(=O)(=O)c2cccs2)OCCCC[C@H](C)Oc2ccc(NC(=O)Nc3ccc(C(F)(F)F)cc3)cc2C1=O | inactive |
| C[C@@H]1CCCCO[C@H](CN(C)Cc2ccccc2)[C@@H](C)CN([C@@H](C)CO)C(=O)c2cc(NC(=O)NC3CCCCC3)ccc2O1 | active |
| OCc1c[nH]c2ccccc12 | active |
| COc1ccc(S(=O)(=O)N(C)C[C@H]2Oc3ccc(NS(=O)(=O)c4ccc(F)cc4)cc3CC(=O)N([C@H](C)CO)C[C@H]2C)cc1 | inactive |
| COCCN1C[C@H]2CN(Cc3nccn3C)C[C@H]2C1=O | inactive |
| NC(=O)c1ccc[n+](CC(=O)c2ccccc2)c1 | inactive |
| CCNC(=O)C[C@H]1CC[C@H](NC(=O)C2CC2)[C@H](CO)O1 | inactive |
| CC(C)CN1C[C@H](C(=O)O)CC1=O | inactive |
| N=C(N)N1CCc2ccccc2C1.O=S(=O)(O)O | inactive |
| C[C@H]1CCCCO[C@@H](CN(C)S(=O)(=O)c2ccccc2)[C@@H](C)CN([C@@H](C)CO)C(=O)c2cc(NC(=O)C3CCCCC3)ccc2O1 | inactive |
| CNC[C@@H]1OCCCC[C@@H](C)Oc2ccc(NS(=O)(=O)c3c(C)noc3C)cc2C(=O)N([C@H](C)CO)C[C@@H]1C | inactive |
| CCN(CC)C(C)CN1c2ccccc2Sc2ccccc21.Cl (stereo not given) | active |
| C[C@@H]1CN([C@@H](C)CO)C(=O)c2cccc(NS(=O)(=O)c3ccc(Cl)cc3)c2O[C@H]1CN(C)Cc1ccc(Cl)c(Cl)c1 | inactive |
| CC(=O)OCCn1c(=O)[nH]c(=O)c2nsnc21 | inactive |
| C[C@H]1CN([C@@H](C)CO)C(=O)c2cc(NC(=O)CCC(F)(F)F)ccc2O[C@@H]1CN(C)Cc1ccc(C(=O)Nc2ccccc2N)cc1 | inactive |
| Cc1ccc(S(=O)(=O)N(C)C[C@@H]2Oc3ccc(NC(=O)NC(C)C)cc3CC(=O)N([C@@H](C)CO)C[C@H]2C)cc1 | inactive |
| C[C@H](CO)N1C[C@H](C)[C@@H](CN(C)C(=O)Cc2ccccc2)OCCCC[C@H](C)Oc2ccc(NC(=O)Cc3ccccc3)cc2C1=O | inactive |
| C[C@H]1CN([C@@H](C)CO)C(=O)c2cc(NS(=O)(=O)c3ccc(Cl)cc3)ccc2O[C@@H]1CN(C)Cc1ccc(Cl)c(Cl)c1 | active |
| C[C@H](CO)N1C[C@H](C)[C@H](CN(C)Cc2ccc(C(=O)Nc3ccccc3N)cc2)Oc2ccc(NC(=O)Nc3ccc(F)cc3)cc2C1=O | inactive |
| CC[C@@H](C)NCCCCOc1ccc(Cl)cc1C(C)(C)C | active |
| COc1ccc(-c2cc(=O)c3c(O)cc(O)cc3o2)cc1 | active |

| SMILES | cytotoxicity call |
| --- | --- |
| COc1ccc(S(=O)(=O)N(C)C[C@@H]2OCCCC[C@H](C)Oc3ccc(NC(=O)c4ccccc4)cc3C(=O)N([C@@H](C)CO)C[C@H]2C)cc1 | active |
| COc1ccc(S(=O)(=O)Nc2ccc3c(c2)C(=O)N([C@@H](C)CO)C[C@@H](C)[C@@H](CN(C)C(=O)Nc2c(C)noc2C)OCCCC[C@@H](C)O3)cc1 | inactive |
| C[C@@H]1CN([C@H](C)CO)C(=O)c2cc(C#CCc3ccccc3)cnc2O[C@@H]1CN(C)C(=O)C1CCOCC1 | inactive |
| C[C@@H]1CCCCO[C@H](CN(C)Cc2ccccc2)[C@@H](C)CN([C@H](C)CO)C(=O)c2cc(NC(=O)Nc3ccc(C(F)(F)F)cc3)ccc2O1 | active |
| C[C@@H]1CN([C@@H](C)CO)S(=O)(=O)c2ccc(C#CC3CC3)cc2O[C@H]1CN(C)C(=O)Cc1ccncc1 | inactive |
| CC(C)NC(=O)Nc1ccc2c(c1)CC(=O)N([C@@H](C)CO)C[C@H](C)[C@H](CN(C)Cc1ccc(Oc3ccccc3)cc1)O2 | inactive |
| Cc1ccc2c(Cl)cc(Cl)c(O)c2n1 | inactive |
| CC(C)NC(=O)Nc1ccc2c(c1)C(=O)N([C@@H](C)CO)C[C@@H](C)[C@H](CN(C)C(=O)Nc1ccc(F)cc1)OCCCC[C@H](C)O2 | inactive |
| Cn1cc(S(=O)(=O)N2CCN(Cc3ccccc3)CC2)c(=O)n(C)c1=O | inactive |
| C[C@@H]1CN([C@H](C)CO)C(=O)Cc2cc(NC(=O)Nc3ccc(C(F)(F)F)cc3)ccc2O[C@H]1CN(C)CC1CCCCC1 | active |
| Cc1cc(C)n(-c2nc(=O)cc(C)[nH]2)n1 | inactive |
| COCC(=O)Nc1ccc2c(c1)C(=O)N(C)C[C@H](OC)[C@H](C)CN(Cc1cccc(F)c1)[C@H](C)CO2 | inactive |
| Cc1noc(C)c1S(=O)(=O)N(C)C[C@@H]1Oc2ccc(NS(=O)(=O)c3ccc(F)cc3)cc2CC(=O)N([C@H](C)CO)C[C@@H]1C | inactive |
| Clc1nccc2ccccc12 | inactive |
| CCN(CC)CCOC(=O)C(Cc1cccc2ccccc12)CC1CCCO1.O=C(O)C(=O)O (stereo not given) | active |
| C[C@H]1CN([C@@H](C)CO)C(=O)c2cc(C#Cc3ccc(F)cc3)cnc2O[C@H]1CN(C)Cc1ccccn1 | inactive |
| C/C=C/c1ccc2c(c1)O[C@@H](CN(C)S(=O)(=O)c1ccccc1OC)[C@H](C)CN([C@@H](C)CO)S2(=O)=O | inactive |
| COCC(=O)Nc1ccc2c(c1)C(=O)N(C)[C@H]1CC[C@@H](CC(=O)N3CCc4ccccc4C3)O[C@H]1CO2 | inactive |
| C[C@@H]1CN([C@@H](C)CO)C(=O)c2cc(NC(=O)Cn3cnnn3)ccc2O[C@H]1CN(C)Cc1ccc(C(=O)Nc2ccccc2N)cc1 | inactive |
| C[C@@H]1CN([C@@H](C)CO)S(=O)(=O)c2ccc(C#CC(C)(C)O)cc2O[C@H]1CN(C)Cc1ccc(F)cc1 | inactive |
| C=CCN1C(=O)[C@]2(O[C@H](CCn3cc(CCO)nn3)[C@@H]([Si](C)(C)c3ccc(OC)cc3)[C@@H]2C)c2cc(N3CCC3=O)ccc21 | inactive |
